In the library only some 2.3% were active in any assay of this set; here they are far more common.
Bim-Mcl-1: inhibitors of Bim peptide binding to Mcl-1, primary screen, biochemical, bead-based flow cytometry, multiplex | AID 1009, 2008 | 190,000 tested, 0.1% active | Bim peptide-Mcl-1 binding | inhibition, % at 10 µM | Induced myeloid leukemia cell differentiation protein Mcl-1 (Homo sapiens), Q07820; in the data active = inhibition above about 40%
Target sequence (Q07820 whole entry, looked up): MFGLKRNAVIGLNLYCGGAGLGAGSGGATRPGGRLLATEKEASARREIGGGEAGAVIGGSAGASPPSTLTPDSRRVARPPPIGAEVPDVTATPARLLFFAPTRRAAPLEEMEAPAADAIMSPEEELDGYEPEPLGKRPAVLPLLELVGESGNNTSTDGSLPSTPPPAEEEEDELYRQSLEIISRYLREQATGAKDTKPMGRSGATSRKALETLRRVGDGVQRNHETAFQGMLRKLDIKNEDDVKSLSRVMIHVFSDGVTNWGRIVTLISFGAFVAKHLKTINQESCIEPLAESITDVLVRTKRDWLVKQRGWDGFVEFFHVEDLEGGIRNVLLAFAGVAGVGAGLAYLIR
BCLXL inh: inhibitors of human Bcl-xL, primary screen, biochemical, fluorescence polarization, HTS; Bcl-2-like protein 1 (Homo sapiens), Q07817; GST-Bcl-xL / FITC-Bim BH3 peptide fluorescence polarization; inhibition, % at 10.9 µM; 320,000 tested, 0.7% active; AID 2129, 2009;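 active = inhibition above the mean of all tested compounds plus 3 SD, cutoff set per campaign, cut at about 30% in these data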;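 also: inhibitors lower millipolarization by displacing the labeled peptide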
Mcl1 Bid PPI: Mcl-1/Bid binding inhibitors, primary screen, biochemical, TR-FRET, 1536-well | Induced myeloid leukemia cell differentiation protein Mcl-1 (Homo sapiens), Q07820 | TR-FRET Mcl-1/Bid-Dy647 peptide binding | inhibition, % at 21.7 µM | 220,000 tested, 0.97% active | AID 1021, 2008;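 active = compounds that cut the binding signal by more than half at the single screening dose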;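 also: His-tagged Mcl-1 with europium anti-His antibody binding Bid BH3 peptide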
Mcl1 Noxa PPI: Mcl-1/Noxa binding inhibitors, primary screen, biochemical, TR-FRET, 1536-well; TR-FRET Mcl-1/Noxa peptide binding, 2 h; inhibition, % at 21.7 µM; 220,000 tested, 1.5% active; AID 1022, 2008;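 active = compounds that cut the protein-peptide binding signal by more than 50% relative to plate controls in a single-dose test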;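 also: His-tagged Mcl-1 with rhodamine Noxa BH3 peptide and terbium anti-His antibody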
GLD-1 RNA inh: GLD-1/TGE RNA complex disruptors, primary screen, biochemical, fluorescence polarization; Female germline-specific tumor suppressor gld-1 (Caenorhabditis elegans), Q17339; purified GLD-1 + fluorescein TGE RNA; inhibition, % at 5.96 µM; 320,000 tested, 0.44% active; AID 2280, 2010;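 active = percent inhibition above a per-plate cutoff, the plate mean of test compounds plus 3 SD, cut at about 30% in these data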
MCL1-BIM inh: inhibitors of MCL1 binding to BIM-BH3, primary screen, biochemical, fluorescence polarization | Induced myeloid leukemia cell differentiation protein Mcl-1 (Homo sapiens), Q07820 | GST-MCL1 / FITC-Bim-BH3 fluorescence polarization | inhibition, % at 10.9 µM | 320,000 tested, 0.68% active | AID 2057, 2009;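 active = inhibition above the mean inhibition of all tested compounds plus 3 SD, set per campaign, cut at about 40% in these data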;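 also: higher means more loss of mP so more displacement of Bim peptide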
Bcl-xL conf: Bcl-xL inhibitors blocking Bim BH3 binding, confirmation, counter-screen for MCL1 inhibitor project, biochemical, fluorescence polarization. GST-Bcl-xL / FITC-Bim BH3 peptide FP binding. 1,700 tested, 54% active. inhibition, % at 10.9 µM. shares compounds with MCL1-BIM inh;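 active = inhibition above a cutoff equal to the mean inhibition of all tested compounds plus 3 SD, cut at about 30% in these data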
MCL1 inh confirm: inhibitors of MCL1 binding to BIM-BH3, confirmation, biochemical, fluorescence polarization, triplicate | shares compounds with MCL1-BIM inh | GST-MCL1 / FITC-Bim-BH3 fluorescence polarization | inhibition, % at 10.9 µM | 1,700 tested, 61% active | AID 2168, 2009;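 active = inhibition above the average of all tested compounds plus 3 SD, cut at about 40% in these data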
Of the large screens only hits and unclear results are named; the others gave an inactive call (follow-up assays come after a bar, where shown).

CC1Cc2ccccc2N1Cc1cc(=O)n2ccsc2n1 (stereo unspecified)	BCLXL inh 33.4
C#CCN1C(=O)S/C(=C\c2ccc(-c3ccc(C(=O)O)cc3C)o2)C1=O	MCL1-BIM inh 66 (no result: Bim-Mcl-1, Mcl1 Bid PPI, Mcl1 Noxa PPI) | Bcl-xL conf inactive | MCL1 inh confirm inactive
CC(C)NC(=O)CCCc1c[nH]c2ccccc12	none
CC1CC(C)CN(C(=O)CSc2ncnc3sccc23)C1 (stereo unspecified)	none (no result: Bim-Mcl-1, Mcl1 Bid PPI, Mcl1 Noxa PPI)
Cc1cc(=O)[nH]c2ccc(S(=O)(=O)NCc3ccccc3)cc12	none (no result: Bim-Mcl-1, Mcl1 Bid PPI, Mcl1 Noxa PPI)
Cc1onc(-c2ccccc2Cl)c1C(=O)NCc1ccco1	MCL1-BIM inh 66 | Bcl-xL conf inactive | MCL1 inh confirm 65
O=C(O)CC1S/C(=N/N=C/c2ccc(-c3ccc(Cl)c([N+](=O)[O-])c3)o2)NC1=O (stereo unspecified)	MCL1-BIM inh 41 | Bcl-xL conf inactive | MCL1 inh confirm inactive
COc1ccc(N2CCCC2)c(NC(=O)c2ccc([N+](=O)[O-])o2)c1	BCLXL inh 76, GLD-1 RNA inh 74, MCL1-BIM inh 75 (no result: Bim-Mcl-1, Mcl1 Bid PPI, Mcl1 Noxa PPI) | Bcl-xL conf inactive | MCL1 inh confirm inactive
O=C(N/C=C/c1ccco1)OCc1ccccc1	none
Cc1ccc(S(=O)(=O)NC(C(=O)Oc2ccc3ccc(=O)oc3c2)c2ccccc2)cc1 (stereo unspecified)	none
CCOC(=O)C(C)N1C(=O)S/C(=C\c2ccc(-c3ccccc3C(=O)O)o2)C1=O (stereo unspecified)	BCLXL inh 31, MCL1-BIM inh 58 (no result: Bim-Mcl-1, Mcl1 Bid PPI, Mcl1 Noxa PPI) | Bcl-xL conf 42 | MCL1 inh confirm 62
O=C(/C=C/c1cccnc1)c1cccc(O)c1	none (no result: Bim-Mcl-1, Mcl1 Bid PPI, Mcl1 Noxa PPI)
COc1ccc2nc(-c3ccccc3)cc(OC)c2c1	none
O=C1CCCc2c1sc1nc3n(c(=O)c21)CCCCC3	none
C/C(N)=C(/C#N)C(=O)CSc1nnc(Nc2ccccc2)s1	none
CC1(C(=O)NNC(=O)C2CCCCC2)CC1(Cl)Cl (stereo unspecified)	Mcl1 Bid PPI 99 (no result: Bim-Mcl-1)
CCOCCc1nnc(NC(=O)CCS(=O)(=O)c2ccccc2)s1	none (no result: Bim-Mcl-1, Mcl1 Bid PPI, Mcl1 Noxa PPI)
CCN(CC)C(=O)CSc1ncnc2sccc12	none
COc1ccc(C2C=C(c3ccc(Cl)cc3)Nc3nc(NC(C)=O)nn32)cc1 (stereo unspecified)	BCLXL inh 138.9, GLD-1 RNA inh 118.8, MCL1-BIM inh 158.3
Cc1ccc(OCC(=O)Nc2ccccc2C(=O)N2CCCC2)cc1	none (no result: Bim-Mcl-1, Mcl1 Bid PPI, Mcl1 Noxa PPI)
O=[N+]([O-])c1cc(S(=O)(=O)Nc2ccc(Cl)cc2)ccc1N/N=C/c1ccncc1	Mcl1 Noxa PPI 52

Bioassay records from PubChem.
